# Whole data set: some 33,000 sequences, median “E-score (-0.5 to 0.5)” near -0.04, cut for the highest 2% near 0.36. The list comes from a sample in which the highest values are over-represented; it also holds similar and randomly drawn sequences.
# Target: T1, Hmlalpha2 (UniProt P0CY09)
# T1 sequence: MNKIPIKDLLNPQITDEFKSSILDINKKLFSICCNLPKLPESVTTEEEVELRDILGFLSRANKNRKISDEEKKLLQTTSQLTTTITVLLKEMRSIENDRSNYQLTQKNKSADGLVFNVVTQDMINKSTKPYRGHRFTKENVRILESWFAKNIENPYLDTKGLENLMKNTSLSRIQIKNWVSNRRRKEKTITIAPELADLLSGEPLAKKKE
# Experiment: PBM E-score (8-mer binding enrichment) (E-score (-0.5 to 0.5)); higher = stronger / more preferred TF binding
# Details: protein concentration: 200 nM; construct: GST-full length
# How it was run: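 Universal all-10-mer Agilent arrays, double-stranded by primer extension on fresh or once-stripped slides, were probed with about 100-200 nM GST-tagged yeast transcription factors made by PURExpress. Fluorescent anti-GST detected bound protein, and masliner normalised the scans. E-scores from the Universal PBM Analysis Suite were given to each ungapped eight-base word pooled with its reverse complement.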
row,Sequence,PBM E-score
1,ACACGCGA,0.378
2,GGGTGTAC,-0.0223
3,AGACGCCG,-0.154
4,ACGATGTG,0.19
5,ATGTATCC,0.294
6,GATGGTCC,-0.0351
7,ACTCTCCC,-0.283
8,AATGTGTG,0.0802
9,AGAAAGCG,-0.00586
10,CACATGGC,0.0319
11,AGTGTTAC,0.221
12,AACATATA,0.286
13,GAATACCC,-0.19
14,GCACGCCC,-0.0771
15,TCACGACA,0.116
16,CCTAAGAG,-0.136
17,CCAGTAGG,-0.239
18,ATGTGTAA,0.452
19,ACACGTAT,0.369
20,GAAGCTCC,-0.218
21,ATCATGTA,0.472
22,CGCGTATA,0.372
23,AAGCACGC,0.0885
24,CTTACAAA,0.232
25,AAGTTGCA,0.109

row,Sequence,PBM E-score
1,CGAGAAAG,-0.0529
2,ACATGAAG,0.338
3,CCTGTGTA,0.43
4,GCTGCAGC,-0.305
5,GTGGACCA,-0.0852
6,CACACATA,0.214
7,CGTTAACA,0.34
8,TACACATA,0.408
9,GCTTTGAC,0.074
10,AGAACATA,0.248
11,CTGTAATA,0.286
12,AACGATCT,-0.0798
13,ATGTGTGA,0.202
14,AGTGTAAC,0.198
15,TACACGCA,0.442
16,CACATGGG,-0.0456
17,ACACTACA,0.397
18,ACTTTGGA,0.136
19,AGGTAATA,0.139
20,TCAGAACA,0.196
21,ACTTAGAT,0.132
22,CACATACA,0.33
23,CGGTAATA,-0.00682
24,GACATGTA,0.423
25,ATCCTGCA,-0.0119

row,Sequence,PBM E-score
1,ATTTTACA,0.41
2,CTGTTTTA,0.0458
3,CGAAAGAA,-0.0556
4,CAGTTTGC,-0.118
5,ACACGACT,0.391
6,AGCACGCA,0.0284
7,GTGTCAAC,0.305
8,AACTCTTG,-0.084
9,CGTAATAC,0.378
10,CATAAACA,0.384
11,ATGCTGGC,0.0473
12,ATGAGGAA,0.0377
13,GAAATAGC,-0.0263
14,AGTGTTTA,0.299
15,GCATTACA,0.428
16,ACATTGCG,0.249
17,GAAGACAC,0.0337
18,CTAGACGA,-0.137
19,AACATCTT,-0.0095
20,GATCAACA,0.341
21,ATCTACAA,0.307
22,GGCCACCC,-0.351
23,AAATCCGG,-0.18
24,ACACGTAC,0.347
25,ATATACAC,0.422

row,Sequence,PBM E-score
1,CCTATGTA,0.433
2,AATATGCT,0.0361
3,CCGTAAAC,0.199
4,CCGTTTAG,-0.0825
5,GTGTTTAA,0.351
6,TACACAAA,0.431
7,GAACTACA,0.197
8,TATGTACA,0.429
9,ATGTAGAA,0.43
10,CCGTGTTC,0.328
11,AATGTAGA,0.301
12,AAGTGCCG,0.00934
13,TACCCACA,-0.015
14,AATACAAT,0.249
15,ACCTGAGG,-0.266
16,GTTAAAAC,0.343
17,CCGTAAAG,0.0757
18,ATAATAAC,0.187
19,AGCTTGTG,0.11
20,CGCTCTTA,0.0692
21,ACGTAAAA,0.388
22,AATTACGC,0.431
23,GACATAGA,0.145
24,AAGAGGGA,-0.246
25,CGGTGGAG,-0.362

row,Sequence,PBM E-score
1,AATCTACT,0.098
2,AGATGTAT,0.251
3,GGTACATA,0.141
4,ACCTTGTA,0.402
5,GCATAAGC,0.119
6,ATAGCAGA,0.00582
7,GTGGCTGA,-0.248
8,AAAGCACA,0.123
9,CCCATATC,-0.145
10,GCAAAGAC,-0.121
11,ATGACACA,0.302
12,ACACGTCT,0.368
13,GCGTTAAA,0.366
14,CAATACAG,0.0335
15,AAGCCCTA,0.0656
16,CCTTGTAG,0.195
17,ACGTATTA,0.345
18,AGGCTGCC,-0.401
19,CACACGGG,0.218
20,CACATATA,0.311
21,GTCAGTAA,0.133
22,GTACGCAA,0.155
23,CTGCAAAG,-0.0914
24,CGGGGAGA,-0.256
25,GACACGTC,0.2

row,Sequence,PBM E-score
1,ACAACATG,0.451
2,GGATCCAA,-0.0601
3,CGATCTCA,-0.0804
4,AGCCACCG,-0.248
5,ATCGCTCG,-0.128
6,ACTTGTAG,0.0979
7,ATGAGGAG,-0.187
8,TAAACATA,0.416
9,CTTATAGA,-0.154
10,CGTTTTTA,0.253
11,ATGGCATA,-0.0529
12,AAGTAGAG,0.018
13,ATCGTGTA,0.475
14,CCCGATTC,-0.0455
15,TGGTGACA,0.087
16,GACGTGGA,-0.209
17,GATGTCAA,0.194
18,GTGAAGCA,-0.113
19,TAATTTCA,0.182
20,GAGGATCA,-0.143
21,AACTACAT,0.392
22,ATGCCTAC,-0.224
23,CGCCACCG,-0.296
24,ACGGGGGG,-0.22
25,GGTTAAGA,0.148

row,Sequence,PBM E-score
1,ATTAAGTC,0.189
2,CCACAACA,0.0233
3,GTATGTCA,0.352
4,CTCTGTAA,0.195
5,CATGTGTC,0.152
6,AATGTCAA,0.182
7,ATCTACAC,0.45
8,ATTACGTC,0.321
9,ACAGGGAA,0.0611
10,CTTGTGAA,0.182
11,ACCTTACC,0.0897
12,GAATACGC,0.357
13,CTAGATCC,-0.22
14,CTCAACAA,0.302
15,GCCAAACA,-0.107
16,TATCGTCA,-0.00037
17,CCTTGGGC,-0.362
18,ACATGACC,0.38
19,AATTCTGC,-0.061
20,ACAGCCGG,-0.073
21,TTCTGAAA,0.0341
22,GCCATGTA,0.457
23,AGTGTTAA,0.374
24,AAACACGT,0.361
25,CTCGAACA,0.112

row,Sequence,PBM E-score
1,ATGTCATC,0.0953
2,ATATACAA,0.343
3,CGATGTAC,0.221
4,GCTGTCCA,-0.0572
5,AGGAAACC,-0.0996
6,GATAAGAC,-0.0897
7,GAAGATAA,0.242
8,AAGTGTAA,0.156
9,TGTATACA,0.428
10,GTTAAACA,0.375
11,GTTAACAA,0.366
12,AGTGTCAA,0.134
13,TCTTTGCA,0.0746
14,AACATACG,0.363
15,AGTAATAC,0.211
16,ATGTTAAG,0.445
17,GCTATGTA,0.426
18,AAGGTGGT,-0.0621
19,AACACAAG,0.326
20,GCGTATAA,0.337
21,ACCACGCT,-0.134
22,GACACAAC,0.264
23,GATTTACA,0.429
24,AAATGTTG,0.0925
25,GCAGTTGA,-0.157

row,Sequence,PBM E-score
1,ATGTTGTC,0.364
2,GTATATAC,0.155
3,AACTGCTA,-0.0585
4,ACCTAACT,0.00114
5,GCGACCAA,-0.0947
6,CTGCGTAC,0.186
7,ACCGTAGT,-0.225
8,TATCACGA,0.00013
9,AGCTGTTA,0.0595
10,AGTGTGTG,0.127
11,AAGTTCCG,-0.0355
12,CGGTGCGC,-0.279
13,CTTCAAAC,-0.0259
14,ATGTAAGA,0.433
15,GGTAATAA,0.178
16,ACTTAACA,0.388
17,AGGTAAAG,0.19
18,GCTTACAC,0.362
19,GTAAACAA,0.37
20,AAGTACAG,0.0583
